The full list was thinned out, with hits kept by preference.
LmPK inh – LmPK (Leishmania mexicana) enzyme inhibition | Q27686 | purified LmPK, Kinase-Glo ATP luminescence, 1 h | Potency, µM (top dose mostly 57.5 µM), for inactives: top-dose activity change, negative = inhibition, hits mostly inhibitors | 290,000 tested, 0.37% active | AID 1721; active = well fitted curve in the direction sought with a large enough effect; inconclusive = small, poorly fitted or top-dose-only effect, or another doubt; inactive = no such curve, though single readings can be large; an effect the other way counts as inactive or inconclusive; note: potency is the fitted concentration of half-maximal effect; % is set by controls: 0 for no effect and ±100 for the full control effect
Target sequence (Q27686 whole entry, looked up): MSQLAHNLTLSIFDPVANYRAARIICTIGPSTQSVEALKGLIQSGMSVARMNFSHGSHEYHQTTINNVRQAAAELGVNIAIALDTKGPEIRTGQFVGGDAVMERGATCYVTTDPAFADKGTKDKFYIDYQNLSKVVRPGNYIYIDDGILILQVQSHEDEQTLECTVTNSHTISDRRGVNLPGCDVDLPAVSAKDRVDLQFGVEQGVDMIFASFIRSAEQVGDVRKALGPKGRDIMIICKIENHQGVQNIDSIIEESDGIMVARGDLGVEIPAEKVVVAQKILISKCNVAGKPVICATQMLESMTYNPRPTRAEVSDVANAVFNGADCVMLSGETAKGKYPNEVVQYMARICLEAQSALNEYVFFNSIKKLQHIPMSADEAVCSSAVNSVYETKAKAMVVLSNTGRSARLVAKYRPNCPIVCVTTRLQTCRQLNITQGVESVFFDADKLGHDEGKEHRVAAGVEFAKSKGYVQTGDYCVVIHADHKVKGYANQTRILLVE
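Purified LmPK (0.1 nM) with 0.5 mM PEP and 0.1 mM ADP in imidazole buffer pH 7.2 with MgCl2/KCl, 1 h at room temperature. ATP formed was read by luciferase luminescence and normalized to no-enzyme and uninhibited controls.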
Cycloheximide cs – counter-screen for Shiga toxin inhibitors: cycloheximide protein synthesis inhibition; max response, %; 300,000 tested, 12% active; cell reporter, cycloheximide protein synthesis inhibition counterscreen; in the data active = max response mostly above about 13%, no sharp cut-off; inactive = mostly below about 14%; note: read at 38.3 µM for the half of the compounds with a filed dose; 0% is about no effect
SARS PLP yeast – SARS-CoV PLP inhibition in yeast | Potency, µM (doses to about 32.9 µM), without a hit: at the highest dose activity, positive = growth rescue, most hits filed as activators | 330,000 tested, 0.19% active | S. cerevisiae expressing SARS-CoV PLpro, growth rescue; note: potency is the fitted concentration of half-maximal effect; 0% is about no effect; nearly all actives have a fitted effect of over 55% in size
NS1 function inh – inhibitors of influenza NS1 protein function; 270,000 tested, 0.4% active; AID 2326; Potency, µM (highest dose often 46.1 µM), for inactives: at the top dose activity, positive = more growth; note: potency is the fitted concentration of half-maximal effect; actives are rising curves; nearly all actives have a fitted effect of over 50% in size
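A cell-based growth assay was used: compounds that relieve NS1-induced slow growth of budding yeast raise OD600. Assay medium was yeast nitrogen base with ammonium sulphate and -URA supplement, pH 6.0, with 2% galactose.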
Shiga inhibitor – blocks Shiga toxin action in Vero cells. Vero cells, Shiga toxin protein synthesis inhibition reporter. AID 2315. inhibition, % at 38.7 µM. 290,000 tested, 9.2% active; in the data active = inhibition mostly above about 28%, no sharp cut-off; inactive = mostly below about 43%; note: 0% is about no effect
Tb PYK inh – T. brucei pyruvate kinase inhibition; 410,000 tested, 0.12% active; Q57TT1; Potency, µM (series often up to 76.8 µM), without a hit: at the highest dose activity, negative = inhibition, hits mostly inhibitors; TbPYK enzyme, Kinase-Glo Plus ATP luminescence, 45 min; active = well fitted curve in the direction sought with a large enough effect; inconclusive = small, poorly fitted or top-dose-only effect, or another doubt; inactive = no such curve, though single readings can be large; an effect the other way counts as inactive or inconclusive; note: potency is the fitted concentration of half-maximal effect; % is set by controls: 0 for no effect and ±100 for the full control effect; nearly all actives have a fitted effect of over 50% in size
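ADP (130 uM final) triggers the TbPYK reaction after compound addition; incubation is 45 min at room temperature. Kinase-Glo Plus is then added and luminescence imaged. Normalized data are fitted to concentration-effect curves.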
Numbers without * were called inactive; ? = inconclusive; . = not tested or not shown; [ ] = another dose, or the depositor's remark. Unless noted, calls come from the whole dose curve.

SMILES | LmPK inh | Cycloheximide cs | SARS PLP yeast | NS1 function inh | Shiga inhibitor | Tb PYK inh
Cn1c(=S)n(/N=C/c2cccs2)c2ccccc21 | 3% | 25* | 0% | -6% | 46* | -9%
CCC(Oc1ccccc1)C(=O)Nc1cc(-c2ccccc2F)nn1-c1ccccc1 (configuration not stated) | . | . | . | . | . | 6%
COc1ccccc1C(=O)OCC(=O)NC1CCCC1 | -4% | 61* | 3% | 5% | 64* | -7%
Cc1ccc(CNC(=O)c2ccc(Cl)c(S(=O)(=O)N3CCCCC3)c2)cc1 | . | . | 4% | . | . | -1%
CC(C)N(Cc1ccccc1)C(=O)CN1C(=O)NC2(CCCC2)C1=O | . | . | 5% | . | . | 1%
Cc1ccc2c(C)c(C)c(=O)n(C)c2c1 | . | . | . | . | . | 3%
COc1ccc(CC(=O)NCc2nc(-c3ccccc3)no2)cc1 | 5% | -1 | 1% | -5% | 2 | -16%
O=C(Cn1cccc1C(=O)c1ccccc1)NCc1cccs1 | 1% | 2 | 3% | 1% | 43 | -4%
COc1ccc(CCN2C(=O)c3oc4ccc(F)cc4c(=O)c3C2c2ccc(C(C)(C)C)cc2)cc1 (configuration not stated) | . | . | . | . | . | 1%
Cc1oc(-c2ccc(Cl)cc2)cc1-c1nn2c(-c3ccoc3C)nnc2s1 | 3% | -1 | -4% | 10µM* | 14 | -6%
COc1ccc(-n2nc3c(c2NC(=O)C(C)Oc2ccccc2)CS(=O)(=O)C3)cc1 (configuration not stated) | 6% | -6 | 13% | 16% | 3 | -5%
Cc1ccc(N2CC(C(=O)Nc3ccc4c(c3)OCCO4)CC2=O)cc1C (configuration not stated) | -5% | 16 | 1% | 0% | 53* | 8%
CCOC(=O)CN[C@@H](C(=O)N1CC[C@H]1C(=O)NCc1ccc(/C(N)=N/O)cc1)C1CCCCC1 | . | . | . | . | . | -4%
Cn1c(=O)c(=O)n(C)c2cc(NC(=O)c3cccc(F)c3)c(Cl)cc21 | . | . | . | . | . | 2%
Cc1cc(C)cc(OCC(=O)O/N=C(\N)c2ccccc2Cl)c1 | -1% | 16 | -6% | -9% | 32 | -5%
COc1cccc(C(=O)Nc2ccc3c(c2)OCO3)c1OC | -8% | 48* | -4% | -17% | 89* | -2%
CN(C(=O)COC(=O)C1(C)CC1(Cl)Cl)c1c(N)n(Cc2ccccc2)c(=O)[nH]c1=O (configuration not stated) | . | . | 3% | . | . | 1%
Nc1[nH]n(-c2ccccc2)c(=O)c1N=Nc1ccccc1 | 4% | 61* | -2% | -23% | 61* | -1%
Cc1ccccc1-n1cnc2cc(NCc3cccs3)ccc21 | -3% | 12 | ? | -17% | 45 | -16%
COc1ccc(C(=O)N2CCc3ccccc32)cc1 | -7% | 30* | 11% | -13% | 46* | -11%
CC(C)(C)c1ccc(-c2noc(C(=O)NN)n2)cc1 | 0% | 2 | 0% | 3% | 20 | 1%
Cc1ccc(-n2ncc(C(=O)N3CCN(C4CCCCC4)CC3)c2C2CCN(C(=O)OC(C)(C)C)CC2)cc1 | . | . | . | . | . | 0%
Cc1cc2oc(=O)cc(C)c2cc1NC(=O)CCl | -1% | 30* | 17% | 7% | 21 | -13%
c1nnc(NC2=NCCC2)s1 | 0% | -1 | 4% | 4% | -14 | -9%
CN(C(=O)c1ccccc1C(=O)OCC(=O)Nc1ccc(OC(F)F)cc1)c1ccccc1 | . | . | -8% | . | . | 2%
SMILES | LmPK inh | Cycloheximide cs | SARS PLP yeast | NS1 function inh | Shiga inhibitor | Tb PYK inh
O=C(c1cc2cc3ccc(Cl)cc3nc2o1)N1CCCCCC1 | 7% | 21* | -8% | -14% | 79* | 1%
CCOC(=O)N(C)C[C@@H]1OCc2cnnn2CCCC(=O)N([C@H](C)CO)C[C@@H]1C | . | . | . | . | . | 0%
Nc1ccc(-c2cnc3ccccc3n2)cc1 | . | . | . | . | . | 0%
N/C(=N\N=C\c1ccc2c(c1)OCO2)c1nonc1N | 11µM* | 45* | 1% | 7% | 75* | -17%
COc1ccc(Cl)cc1NC(=O)CSc1c2c(nc3ccccc13)CCC2 | . | . | . | . | . | -3%
CCN(CC)S(=O)(=O)c1cccc(C(=O)Nc2ccc(Cl)cn2)c1 | 0% | 26* | -4% | -71% | 99* | 2%
N#C/C(=C\c1c(F)cccc1Cl)S(=O)(=O)c1ccccn1 | -2% | -2 | 0% | 3% | -14 | -2%
Cc1oc(-c2cccc(C(F)(F)F)c2)nc1CN1CCC[C@H]1CO | 5% | 4 | 0% | 7% | 6 | 1%
O=C(NC1CCN(Cc2ccccc2)C1)c1cc(COc2ccc(F)cc2F)on1 (configuration not stated) | 5% | 4 | 0% | 3% | 17 | -11%
CCOC(=O)Nc1nc(C)c(C(=O)c2ccc(Cl)cc2)s1 | -8% | 1 | 7% | -7% | -8 | 3%
O=C1CNC(=S)N1c1nc2ccccc2s1 | -21% | 29* | -15% | -115% | 82* | 1%
Cc1cccc(C)c1OCc1cc(C(=O)N2CCN(c3ccccn3)CC2)no1 | -11% | 44* | -10% | -58% | 46* | -3%
O=C(O)CCCn1c(=S)[nH]c2c(sc3ccc([N+](=O)[O-])cc32)c1=O | ? | -2 | 0% | . | -3 | 20µM*
COC(=O)c1ccc(CNC(=O)C2CCC(=O)N(CCCc3ccccc3)C2)cc1 (configuration not stated) | -11% | 3 | 0% | 4% | -10 | -19%
CCOC(=O)Cc1csc(NC(=O)/C=C\c2ccccc2Cl)n1 | 1% | 23* | -1% | 1% | 53* | 1%
COc1ccc(Cl)cc1NC(=O)c1nn(-c2ccc(C)cc2)c(=O)n(C)c1=O | . | . | . | . | . | -6%
O=C(NC1CCCCC1)C(c1cccs1)N(C(=O)c1ccco1)c1ccc2c(c1)OCCO2 (configuration not stated) | -10% | 24* | -8% | 22% | 10* | -6%
COc1ccc(-c2cccc(C(=O)Nc3ccc(OC)c(OC)c3)c2)cc1 | 4% | -3 | 2% | -5% | 20 | 0%
CS(=O)(=O)N1CCN(c2nc(-c3ccccc3)cs2)CC1 | -1% | 27* | 6% | 10% | 64 | -16%
C=CCn1c(SCC(=O)NCCOC)nnc1-c1cc2c(s1)CCC(CC)C2 (configuration not stated) | -2% | 15* | 11% | -7% | -70 | -5%
COc1ccc2c(c1)[nH]c1c(=O)n(/N=C/c3ccc(OC)c(COc4ccccn4)c3)cnc12 | 2% | 6 | 8% | -10% | 67* | -1%
CCOc1ccccc1NC(=O)C(C)n1nnc2sc3c(c2c1=O)CCCC3 (configuration not stated) | . | . | . | . | . | 0%
Clc1ccccc1-c1ncc(-c2ccccc2)o1 | -5% | 26* | 0% | -34% | . | -1%
CN1C(C(=O)NCc2ccco2)CC2Cn3c(nc4cc5ccccc5cc43)C21 (configuration not stated) | 1% | -5 | 1% | -3% | 2 | -3%
Nc1c(C(=O)c2ccccc2)sc2nsc(SCCN3CCOCC3)c12 | 5% | 23* | -1% | -30% | 29* | -2%
O=C(NCC1CCCO1)c1ccc[nH]1 (configuration not stated) | 0% | -1 | 2% | 2% | -10 | 4%

High-throughput results as filed in PubChem BioAssay.
